IL-1B inflam inh: inhibitors of inflammasome signaling (IL-1 beta secretion) | hit rate 4.7% among 360,000 | activity change, % at 57.5 µM | AID 743279 | THP-1 LPS/ATP IL-1B secretion, AlphaLISA, 16 h; active compounds read low; in the data active = activity change below about -50%; inconclusive = mostly about -30% to -49%; also: % is scaled to controls: 0 for no effect and ±100 for the full control effect
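THP-1 cells pretreated 1 hr with compounds (up to 57.5 uM final), then stimulated with LPS (250 ng/mL final) plus ATP (1.25 mM final); secreted IL-1B measured by AlphaLISA after 16 hr, decreased signal indicating inhibition.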
MCF10A rereplic: DNA re-replication induction in MCF 10a cells | MCF 10A DNA re-replication, Hoechst nuclear intensity, 48 h | Potency, µM (series often up to 46.1 µM), inactives show at the top dose activity, positive = re-replication, usual class: activators | hit rate 2.9% among 350,000 | AID 624296; also: potency is read from the fitted curve at half-maximal effect; % of control where 0% means no effect; nearly all actives have a fitted effect of over 50% in size
TDP1 cell noCPT: qHTS for Inhibitors of human tyrosyl-DNA phosphodiesterase 1 (TDP1): qHTS in cells in absence of CPT. DT40 Tdp1-/- hTDP1 cells, no CPT, ATP luminescence, 48 h. Potency, µM (titrated, usually from 46.2 µM), for inactives: top-dose activity change, negative = growth inhibition, hits mostly inhibitors. hit rate 15% among 420,000; also: potency is read from the fitted curve at half-maximal effect; % is scaled to controls: 0 for no effect and ±100 for the full control effect; nearly all actives have a fitted effect of over 55% in size
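Stably hTDP1-transfected Tdp1-null chicken DT40 cells were treated with library compounds minus camptothecin and grown for at least 48 hr at 37 °C, after which cellular ATP was quantified by luminescence.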
SW480 rereplic: inducers of DNA re-replication in SW480 colon cancer cells; SW480 DNA re-replication, Hoechst DNA content imaging, 48 h; Potency, µM (top dose mostly 46.1 µM), for inactives: at the highest dose re-replication activation, actives largely listed as activators; hit rate 1.8% among 340,000; AID 624297; also: potency is read from the fitted curve at half-maximal effect; % of control where 0% means no effect; nearly all actives have a fitted effect of over 55% in size
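Cells (250 per well) received 23 nL compound or DMSO by pin tool and were kept 48 hr at 37 C, 5% CO2. Nuclei were then stained with Hoechst for 40 min and scanned for DNA content.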
TDP1 cell CPT: growth inhibition of DT40 Tdp1-/-;hTDP1 cells with camptothecin (screen for TDP1 inhibitors) | Potency, µM (doses to about 46.2 µM), inactives show at the top dose activity change, negative = growth inhibition, most hits filed as inhibitors | AID 686979 | chicken DT40 Tdp1-/-;hTDP1 cells + 20 nM CPT, ATP luminescence, 48 h | hit rate 12% among 420,000; also: potency is read from the fitted curve at half-maximal effect; % is scaled to controls: 0 for no effect and ±100 for the full control effect; nearly all actives have a fitted effect of over 55% in size
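Chicken DT40 Tdp1-/- cells complemented with human TDP1, 400 cells/well, exposed to compounds plus 20 nM camptothecin for at least 48 h at 37 C; viability read as ATP content by CellTiter-Glo luminescence.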
BCR signal inh: inhibitors of chronic active B-cell receptor signaling; ABC-DLBCL IkBa-CBG/CBR reporter, luminescence ratio, 4 h; Potency, µM (top dose mostly 46.1 µM), for the others: at the highest dose activity change, negative = inhibition, hits mostly inhibitors; hit rate 0.05% among 340,000; active = well fitted inhibition curve with a large enough effect in the signal ratio, with a control signal flat, not every such curve was filed as active; inconclusive = small, poorly fitted or top-dose-only effect, or effect the other way, or a change in a side signal; the % refers to the signal ratio;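 also: potency is read from the fitted curve at half-maximal effect; plate controls were basal doxycycline-induced cells for no effect and cells given 10 µM MG132 for full effect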
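Compounds up to 46 uM were incubated four hours with TMD8 cells whose green CBG68 luciferase is fused to IkappaBalpha; red CBR luminescence normalised the signal, and concentration-effect curves were fitted to fusion, red and ratio data.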
Numbers without * were called inactive; ? = inconclusive; nt = no result shown; [ ] = another dose, or the depositor's remark. Compounds with a hit are over-represented: about 19% of the library has one in this group of screens. Unless noted, calls follow the shape of the dose curve; as a rule, active = well fitted curve in the direction sought with a large enough effect; inconclusive = small, poorly fitted or top-dose-only effect, or another doubt; inactive = no such curve, though single readings can be large; an effect the other way counts as inactive or inconclusive.

SMILES	IL-1B inflam inh	MCF10A rereplic	TDP1 cell noCPT	SW480 rereplic	TDP1 cell CPT	BCR signal inh
Cc1cc(-c2ccc(S(=O)(=O)Nc3cc(Cl)ccc3C)s2)on1	nt	nt	2.9µM*	nt	4.6µM*	nt
CCc1ccccc1S(=O)(=O)Cc1ccc(C(=O)NCCc2ccc(C)cc2)o1	nt	nt	29µM*	nt	?	nt
O=C(NCc1ccccc1)C1Cc2c(-c3ccc4c(c3)OCO4)ccnc2O1 (centres undefined)	60	nt	0.73µM*	nt	0.58µM*	nt
CC1CS(=O)(=O)CCN1/N=C/c1ccc([N+](=O)[O-])o1 (centres undefined)	nt	nt	?	nt	-9%[21.1 µM]	nt
COC(=O)c1cc2sccc2n1CC(=O)Nc1ccc(C)cc1C	nt	nt	-23%	nt	-26%	nt
COCCn1c(SCC(=O)N2CCCC2=O)nnc1-c1ccncc1	18	nt	7%	nt	4%	nt
Cc1cc(N)c(-n2cc3c(c2-c2ccc(Br)cc2)c(=O)n(C)c(=O)n3C)cc1C	nt	nt	13µM*	nt	16µM*	nt
COc1ccc(CNC(=O)c2csc(Cc3ccc(Cl)cc3)n2)cc1	-55*	?	-20%	9%	-18%	?
COc1cc(NC(=O)c2cccc(C)c2)c(OC)cc1NC(=O)CN1CCCCC1	-62*	11%	16µM*	7%	?	2%
CC(=O)Oc1ccc(Cn2c(C)c(C(=O)NCc3ccccc3C(F)(F)F)sc2=O)cc1	-7	nt	?	nt	?	nt
COc1ccc(C(=O)NC2CCCc3ccccc32)cc1[N+](=O)[O-] (centres undefined)	42	?	3.7µM*	?	5.2µM*	?
Cc1nc2c(OCc3ccc(F)c(F)c3)cccn2c1N(C)C(=O)CCC1CCCC1	-13	nt	16µM*	nt	?	nt
Cc1cc(Br)c(NC(=O)COC(=O)C2CCCCC2)c(Br)c1	0	3%	6%	-4%	4%	1%
O=C(c1cccc(S(=O)(=O)N2CCOCC2)c1)N(CCO)Cc1ccccc1	-13	2%	0%	18%	-23%	21%
CCS(=O)(=O)Nc1ccc(-c2nc3cccnc3s2)cc1	?	27%	?	-7%	?	?
CCOC(=O)Cc1cn(C(=O)OC(C)(C)C)c2ccccc12	16	-26%	?	-9%	?	?
CCOC(=O)C(CC)(CC)C(=O)/C=C/c1ccc(OC)cc1	1	?	18µM*	?	?	-25%
N=c1c(C(=O)NC2CCCC2)cc2c(=O)n3ccccc3nc2n1CCN1CCOCC1	5	?	-3%	2.8µM*	-18%	11%
Cc1ccn2c(=O)c(C(=O)NCCc3ccc(S(N)(=O)=O)cc3)c(O)nc2c1	nt	nt	-13%	nt	-11%	nt
Cc1cccc(CSc2nc3ccncc3n2CC(=O)Nc2cc(C)cc(C)c2)c1	0	?	?	16%	?	?
N/C(=N\OC(=O)N1c2ccccc2Sc2ccccc21)c1ccccc1	-11	?	?	-9%	?	?
COc1cc(C(C)=O)ccc1OC(=O)N1CCOCC1	19	nt	-20%	nt	-16%	nt
CC(=O)N(Cc1ccc(F)cc1)c1cccc(C)c1C	21	-15%	21µM*	?	?	1%
Cc1ccc(OCCCCn2ccnc2C)c(C)c1	-56*	15µM*	?	7%	?	5%
CCCCCCCCCCCCCCCC(=O)NC(C)C	nt	nt	0%	nt	8%	nt
SMILES	IL-1B inflam inh	MCF10A rereplic	TDP1 cell noCPT	SW480 rereplic	TDP1 cell CPT	BCR signal inh
O=C(CN1CCC(C(=O)c2ccc(Cl)cc2)CC1)NC1CCCC1	28	11%	23µM*	?	?	-1%
COc1ccc(NC(=O)CCCN2C(=O)C(c3ccccc3)Oc3cccnc32)c(OC)c1 (centres undefined)	-12	-17%	23µM*	-1%	18µM*	?
O=C(O)[C@H](Cc1ccccc1)NC(=O)N1CCN(c2cccc(C(F)(F)F)c2)CC1	-2	-1%	-11%	-22%	-7%	-20%
CCCCNC(=O)C1CCC(Cn2c(=O)c3sccc3n(CC(=O)N3CCCC3)c2=O)CC1 (centres undefined)	nt	nt	-17%	nt	-4%	nt
COc1cc(CNCCc2c[nH]c3ccccc23)ccc1OCc1ccc(F)cc1	-103*	?	18µM*	?	15µM*	-22%
Cc1nn(C)c(C(=O)Nc2ccc(S(=O)(=O)NC34CC5CC(CC(C5)C3)C4)cc2)c1Br	-1	20%	23µM*	18%	21µM*	?
CSCCC(NC(=O)COc1ccccc1)C(=O)OCc1ccc([N+](=O)[O-])cc1 (centres undefined)	-8	6%	-1%	6%	-8%	-14%
CN(CC(=O)NC(=O)NC1CCCCC1)CC(=O)Nc1ccc(OC(F)(F)F)cc1	-70*	16%	?	1%	?	?
O=C(/C=C/c1ccc(F)cc1)N1CCN(Cc2ccccc2)CC1	-26	5%	?	-11%	?	nt
CCCOc1ccc(C(=O)Nc2ccc(CN3CCOCC3)cc2)cc1	-21	?	?	-2%	?	-1%
CN(C)C(=O)c1cc(C(=O)c2ccc(C(F)(F)F)cc2)c[nH]1	1	-1%	?	2%	-26%	?
COc1ccc(Cc2c(C3CCCCC3)nc3cc(C)c(Br)c(C)n23)c(C)c1	0	nt	?	nt	-5%	nt
ClCC1NCC(c2ccccc2Cl)c2c1[nH]c1ccccc21 (centres undefined)	-7	3.7µM*	-2%	-9%	-33%	?
N#Cc1ccc(CC(C(=O)O)N2Cc3ccccc3C2=O)cc1 (centres undefined)	4	3%	-17%	?	-7%	?
Cc1ccccc1CN1CC2=C(CCN(Cc3ccccc3)C2=O)N2CCN=C12	-17	nt	1.3µM*	nt	0.58µM*	nt
C/C(CC(=O)Nc1ccccn1)=N\NC(=O)c1ccccc1O	145	14%	16µM*	1.3µM*	4.1µM*	?
COc1ccc(CCNc2c(C)c(C)nc3ncnn23)cc1	-11	?	2.6µM*	8.2µM*	2.3µM*	-16%
CCN(CC)S(=O)(=O)c1ccc(C(O)=C(C#N)c2nc3ccccc3n2C)cc1	-72*	?	13µM*	21%	16µM*	nt
COc1ccc(-n2nnnc2C2(C)CCC(=O)N2Cc2ccccc2)cc1 (centres undefined)	0	nt	8%	nt	20%	nt

Source: PubChem
